Measured values from PubChem BioAssay AID1159580 (chemical genetic matrix, 2015).
Screen size: about 5,500 compounds; about 2,000 (36%) were called active. Roughly 18% stayed inconclusive and do not appear here. The list shows a part of the results. Values without a mark were called inactive. No stated cut-off is given here; in the data, active means normalized growth mostly below about 0.91 (no sharp cut-off); inconclusive means no clear call, values can overlap the other calls; inactive means mostly above about 0.92.

Test: chemical genetic growth profiling, strain panel (AID 1159580);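 further: tested at 20 µM; growth read once vehicle control cultures reached saturation at 30 °C; 1 = growth at the plate median or of vehicle wells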
Conditions: growth OD

## CC1=C2C(=CO[C@H](C)[C@H]2C)C(=O)C(C(=O)O)=C1O
S. cerevisiae deletion strains, locus YJR066W, strain TOR1, stronger effect = lower value
  normalized growth: 0.799 (active)
S. cerevisiae deletion strains, locus YKL009W, strain mrt4, stronger effect = lower value
  normalized growth: 0.936
S. cerevisiae deletion strains, locus YKL068W, stronger effect = lower value
  normalized growth: 0.972
S. cerevisiae deletion strains, locus YKL085W, strain MDH1 (second series), stronger effect = lower value
  normalized growth: 0.943
S. cerevisiae deletion strains, locus YKL085W, strain MDH1, stronger effect = lower value
  normalized growth: 0.943
S. cerevisiae deletion strains, locus YKL160W, strain elf1, stronger effect = lower value
  normalized growth: 0.95
S. cerevisiae deletion strains, locus YKL190W, strain CNB1, stronger effect = lower value
  normalized growth: 0.979
S. cerevisiae deletion strains, locus YKR001C, strain vps1, stronger effect = lower value
  normalized growth: 1
S. cerevisiae deletion strains, locus YKR026C, strain gcn3, stronger effect = lower value
  normalized growth: 0.979
S. cerevisiae deletion strains, locus YKR091W, strain srl3, stronger effect = lower value
  normalized growth: 0.986
S. cerevisiae deletion strains, locus YLL001W, strain dnm1, stronger effect = lower value
  normalized growth: 1
S. cerevisiae deletion strains, locus YLL026W, stronger effect = lower value
  normalized growth: 0.976
S. cerevisiae deletion strains, locus YLL041C, strain sdh2, stronger effect = lower value
  normalized growth: 0.98
S. cerevisiae deletion strains, locus YLR027C, strain aat2, stronger effect = lower value
  normalized growth: 0.981
S. cerevisiae deletion strains, locus YLR039C, strain RIC1, stronger effect = lower value
  normalized growth: 0.92
S. cerevisiae deletion strains, locus YLR058C, strain SHM2, stronger effect = lower value
  normalized growth: 0.985
S. cerevisiae deletion strains, locus YLR102C, strain apc9, stronger effect = lower value
  normalized growth: 0.979
S. cerevisiae deletion strains, locus YLR113W, strain HOG1, stronger effect = lower value
  normalized growth: 0.709 (active)
S. cerevisiae deletion strains, locus YLR221C, strain rsa3, stronger effect = lower value
  normalized growth: 0.971
S. cerevisiae deletion strains, locus YLR258W, strain gsy2, stronger effect = lower value
  normalized growth: 0.96
S. cerevisiae deletion strains, locus YLR262C, strain YPT6 (second series), stronger effect = lower value
  normalized growth: 0.891
S. cerevisiae deletion strains, locus YLR262C, strain YPT6, stronger effect = lower value
  normalized growth: 0.918
S. cerevisiae deletion strains, locus YLR268W, strain sec22, stronger effect = lower value
  normalized growth: 0.974
S. cerevisiae deletion strains, locus YLR320W, strain mms22, stronger effect = lower value
  normalized growth: 0.94
S. cerevisiae deletion strains, locus YLR330W, strain CHS5, stronger effect = lower value
  normalized growth: 0.98
S. cerevisiae deletion strains, locus YLR342W, strain FKS1 (second series), stronger effect = lower value
  normalized growth: 0.931
S. cerevisiae deletion strains, locus YLR342W, strain FKS1, stronger effect = lower value
  normalized growth: 0.954
S. cerevisiae deletion strains, locus YLR357W, strain rsc2, stronger effect = lower value
  normalized growth: 1.01
S. cerevisiae deletion strains, locus YLR370C, strain arc18, stronger effect = lower value
  normalized growth: 0.972
S. cerevisiae deletion strains, locus YLR371W, strain rom2, stronger effect = lower value
  normalized growth: 1.01
S. cerevisiae deletion strains, locus YLR384C, strain iki3, stronger effect = lower value
  normalized growth: 0.979
S. cerevisiae deletion strains, locus YLR418C, strain cdc73, stronger effect = lower value
  normalized growth: 0.95
S. cerevisiae deletion strains, locus YML016C, strain PPZ1, stronger effect = lower value
  normalized growth: 0.976
S. cerevisiae deletion strains, locus YML032C, strain rad52, stronger effect = lower value
  normalized growth: 0.984
S. cerevisiae deletion strains, locus YML120C, strain ndi1, stronger effect = lower value
  normalized growth: 0.975
S. cerevisiae deletion strains, locus YML124C, strain tub3, stronger effect = lower value
  normalized growth: 0.964
S. cerevisiae deletion strains, locus YMR058W, strain fet3, stronger effect = lower value
  normalized growth: 1
S. cerevisiae deletion strains, locus YMR078C, strain ctf18, stronger effect = lower value
  normalized growth: 0.984
S. cerevisiae deletion strains, locus YMR125W, strain sto1, stronger effect = lower value
  normalized growth: 0.996
S. cerevisiae deletion strains, locus YMR129W, stronger effect = lower value
  normalized growth: 0.973
S. cerevisiae deletion strains, locus YMR205C, strain PFK2, stronger effect = lower value
  normalized growth: 0.937
S. cerevisiae deletion strains, locus YMR223W, strain ubp8, stronger effect = lower value
  normalized growth: 0.997
S. cerevisiae deletion strains, locus YMR231W, strain pep5, stronger effect = lower value
  normalized growth: 0.981
S. cerevisiae deletion strains, locus YMR307W, strain GAS1, stronger effect = lower value
  normalized growth: 0.85
S. cerevisiae deletion strains, locus YNL067W, strain RPL9B, stronger effect = lower value
  normalized growth: 0.997
S. cerevisiae deletion strains, locus YNL071W, strain lat1, stronger effect = lower value
  normalized growth: 0.981
S. cerevisiae deletion strains, locus YNL128W, strain TEP1, stronger effect = lower value
  normalized growth: 1.01
S. cerevisiae deletion strains, locus YNL153C, strain GIM3, stronger effect = lower value
  normalized growth: 0.988
S. cerevisiae deletion strains, locus YNL183C, strain NPR1, stronger effect = lower value
  normalized growth: 0.82 (active)
S. cerevisiae deletion strains, locus YNL209W, strain ssb2, stronger effect = lower value
  normalized growth: 0.977
S. cerevisiae deletion strains, locus YNL233W, strain BNI4, stronger effect = lower value
  normalized growth: 1
S. cerevisiae deletion strains, locus YNL248C, strain rpa49, stronger effect = lower value
  normalized growth: 1.01
S. cerevisiae deletion strains, locus YNL250W, strain rad50, stronger effect = lower value
  normalized growth: 0.979
S. cerevisiae deletion strains, locus YNL271C, strain bni1, stronger effect = lower value
  normalized growth: 0.978
S. cerevisiae deletion strains, locus YNL298W, strain CLA4, stronger effect = lower value
  normalized growth: 0.956
S. cerevisiae deletion strains, locus YNL307C, strain MCK1, stronger effect = lower value
  normalized growth: 0.985
S. cerevisiae deletion strains, locus YNL322C, strain KRE1 (second series), stronger effect = lower value
  normalized growth: 0.965
S. cerevisiae deletion strains, locus YNL322C, strain KRE1, stronger effect = lower value
  normalized growth: 0.968
S. cerevisiae deletion strains, locus YNR049C, strain mso1, stronger effect = lower value
  normalized growth: 0.988
S. cerevisiae deletion strains, locus YNR052C, strain pop2, stronger effect = lower value
  normalized growth: 0.997
S. cerevisiae deletion strains, locus YOL012C, strain htz1
  normalized growth: 1.44
S. cerevisiae deletion strains, locus YOL147C, strain pex11, stronger effect = lower value
  normalized growth: 0.977
S. cerevisiae deletion strains, locus YOR001W, strain rrp6, stronger effect = lower value
  normalized growth: 0.972
S. cerevisiae deletion strains, locus YOR061W, strain CKA2, stronger effect = lower value
  normalized growth: 0.983
S. cerevisiae deletion strains, locus YOR069W, strain VPS5, stronger effect = lower value
  normalized growth: 0.973
S. cerevisiae deletion strains, locus YOR070C, strain gyp1, stronger effect = lower value
  normalized growth: 0.974
S. cerevisiae deletion strains, locus YOR080W, strain dia2, stronger effect = lower value
  normalized growth: 0.972
S. cerevisiae deletion strains, locus YOR083W, strain WHI5, stronger effect = lower value
  normalized growth: 1
S. cerevisiae deletion strains, locus YOR106W, strain vam3, stronger effect = lower value
  normalized growth: 1
S. cerevisiae deletion strains, locus YOR136W, strain idh2, stronger effect = lower value
  normalized growth: 0.985
S. cerevisiae deletion strains, locus YOR144C, strain elg1, stronger effect = lower value
  normalized growth: 0.981
S. cerevisiae deletion strains, locus YOR184W, strain ser1, stronger effect = lower value
  normalized growth: 0.989
S. cerevisiae deletion strains, locus YOR231W, strain MKK1, stronger effect = lower value
  normalized growth: 0.809 (active)
S. cerevisiae deletion strains, locus YOR265W, strain rbl2, stronger effect = lower value
  normalized growth: 0.967
S. cerevisiae deletion strains, locus YOR270C, strain vph1, stronger effect = lower value
  normalized growth: 1
S. cerevisiae deletion strains, locus YOR290C, strain snf2, stronger effect = lower value
  normalized growth: 0.969
S. cerevisiae deletion strains, locus YOR316C, strain cot1, stronger effect = lower value
  normalized growth: 0.972
S. cerevisiae deletion strains, locus YPL051W, strain arl3, stronger effect = lower value
  normalized growth: 0.967
S. cerevisiae deletion strains, locus YPL078C, strain atp4, stronger effect = lower value
  normalized growth: 0.993
S. cerevisiae deletion strains, locus YPL106C, strain sse1, stronger effect = lower value
  normalized growth: 0.933
S. cerevisiae deletion strains, locus YPL240C, strain hsp82, stronger effect = lower value
  normalized growth: 0.978
S. cerevisiae deletion strains, locus YPL241C, strain CIN2, stronger effect = lower value
  normalized growth: 0.971
S. cerevisiae deletion strains, locus YPL256C, strain CLN2, stronger effect = lower value
  normalized growth: 0.838
S. cerevisiae deletion strains, locus YPR119W, strain clb2, stronger effect = lower value
  normalized growth: 0.965
S. cerevisiae deletion strains, locus YPR141C, strain kar3, stronger effect = lower value
  normalized growth: 0.957
S. cerevisiae deletion strains, locus YPR163C, strain tif3, stronger effect = lower value
  normalized growth: 1.01
S. cerevisiae deletion strains, locus YPR167C, strain met16, stronger effect = lower value
  normalized growth: 0.987
S. cerevisiae deletion strains, strain wtn01, stronger effect = lower value
  normalized growth: 0.956
S. cerevisiae strains, strain wild type, stronger effect = lower value
  normalized growth: 0.974
